Screens from PubChem.
MIN6 prolif: inducers of beta-cell replication in MIN6 cells; MIN6 cells proliferation, ATPlite luminescence, 48 h; cells starved in 0.2% serum; 100% = growth in 10% serum; proliferation, % at 10 µM; 330,000 tested, 0.29% active; AID 2380;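 active means compounds whose signal lies at least 3.5 SD above the mean of all wells on their plate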;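 further: 0% = DMSO-treated cells in low-serum medium and 100% = 10% serum control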
pCIP destab: compounds decreasing mouse p/CIP protein stability; Q05BA5; F442A p/CIP-EGFP cells, EGFP fluorescence, 16 h; decrease of EGFP signal, % at 10 µM; 290,000 tested, 0.01% active; AID 1984;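 active means EGFP signal decrease of at least 30% at 10 µM or well 3 SD below plate mean, unless failing retest; inactive means the rest, including hits failing retest or dose response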
MPTP block: blocks calcium-induced mitochondrial swelling; isolated mouse mitochondria, Ca2+ swelling absorbance, 30 min; AID 602449; inhibition, % at 10 µM; 360,000 tested, 1.4% active;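 active means inhibition of 50% or more, scaled per plate between neutral and stimulator controls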;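 further: 0% = DMSO wells given calcium and 100% = 1 mM EGTA wells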
FAS TE block: inhibitors of human fatty acid synthase thioesterase domain; 360,000 tested, 0.67% active; P49327; AID 602261; recombinant FAS-TE, OMFH fluorogenic substrate, fluorescence endpoint; inhibition, % at 15 µM;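 active means compounds whose normalised, plate-corrected inhibition of enzyme fluorescence in the single-dose primary screen is 50% or more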;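 further: 0% = DMSO with enzyme and 100% = substrate without enzyme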
Target sequence (P49327 whole entry, looked up, the tested form may be a part): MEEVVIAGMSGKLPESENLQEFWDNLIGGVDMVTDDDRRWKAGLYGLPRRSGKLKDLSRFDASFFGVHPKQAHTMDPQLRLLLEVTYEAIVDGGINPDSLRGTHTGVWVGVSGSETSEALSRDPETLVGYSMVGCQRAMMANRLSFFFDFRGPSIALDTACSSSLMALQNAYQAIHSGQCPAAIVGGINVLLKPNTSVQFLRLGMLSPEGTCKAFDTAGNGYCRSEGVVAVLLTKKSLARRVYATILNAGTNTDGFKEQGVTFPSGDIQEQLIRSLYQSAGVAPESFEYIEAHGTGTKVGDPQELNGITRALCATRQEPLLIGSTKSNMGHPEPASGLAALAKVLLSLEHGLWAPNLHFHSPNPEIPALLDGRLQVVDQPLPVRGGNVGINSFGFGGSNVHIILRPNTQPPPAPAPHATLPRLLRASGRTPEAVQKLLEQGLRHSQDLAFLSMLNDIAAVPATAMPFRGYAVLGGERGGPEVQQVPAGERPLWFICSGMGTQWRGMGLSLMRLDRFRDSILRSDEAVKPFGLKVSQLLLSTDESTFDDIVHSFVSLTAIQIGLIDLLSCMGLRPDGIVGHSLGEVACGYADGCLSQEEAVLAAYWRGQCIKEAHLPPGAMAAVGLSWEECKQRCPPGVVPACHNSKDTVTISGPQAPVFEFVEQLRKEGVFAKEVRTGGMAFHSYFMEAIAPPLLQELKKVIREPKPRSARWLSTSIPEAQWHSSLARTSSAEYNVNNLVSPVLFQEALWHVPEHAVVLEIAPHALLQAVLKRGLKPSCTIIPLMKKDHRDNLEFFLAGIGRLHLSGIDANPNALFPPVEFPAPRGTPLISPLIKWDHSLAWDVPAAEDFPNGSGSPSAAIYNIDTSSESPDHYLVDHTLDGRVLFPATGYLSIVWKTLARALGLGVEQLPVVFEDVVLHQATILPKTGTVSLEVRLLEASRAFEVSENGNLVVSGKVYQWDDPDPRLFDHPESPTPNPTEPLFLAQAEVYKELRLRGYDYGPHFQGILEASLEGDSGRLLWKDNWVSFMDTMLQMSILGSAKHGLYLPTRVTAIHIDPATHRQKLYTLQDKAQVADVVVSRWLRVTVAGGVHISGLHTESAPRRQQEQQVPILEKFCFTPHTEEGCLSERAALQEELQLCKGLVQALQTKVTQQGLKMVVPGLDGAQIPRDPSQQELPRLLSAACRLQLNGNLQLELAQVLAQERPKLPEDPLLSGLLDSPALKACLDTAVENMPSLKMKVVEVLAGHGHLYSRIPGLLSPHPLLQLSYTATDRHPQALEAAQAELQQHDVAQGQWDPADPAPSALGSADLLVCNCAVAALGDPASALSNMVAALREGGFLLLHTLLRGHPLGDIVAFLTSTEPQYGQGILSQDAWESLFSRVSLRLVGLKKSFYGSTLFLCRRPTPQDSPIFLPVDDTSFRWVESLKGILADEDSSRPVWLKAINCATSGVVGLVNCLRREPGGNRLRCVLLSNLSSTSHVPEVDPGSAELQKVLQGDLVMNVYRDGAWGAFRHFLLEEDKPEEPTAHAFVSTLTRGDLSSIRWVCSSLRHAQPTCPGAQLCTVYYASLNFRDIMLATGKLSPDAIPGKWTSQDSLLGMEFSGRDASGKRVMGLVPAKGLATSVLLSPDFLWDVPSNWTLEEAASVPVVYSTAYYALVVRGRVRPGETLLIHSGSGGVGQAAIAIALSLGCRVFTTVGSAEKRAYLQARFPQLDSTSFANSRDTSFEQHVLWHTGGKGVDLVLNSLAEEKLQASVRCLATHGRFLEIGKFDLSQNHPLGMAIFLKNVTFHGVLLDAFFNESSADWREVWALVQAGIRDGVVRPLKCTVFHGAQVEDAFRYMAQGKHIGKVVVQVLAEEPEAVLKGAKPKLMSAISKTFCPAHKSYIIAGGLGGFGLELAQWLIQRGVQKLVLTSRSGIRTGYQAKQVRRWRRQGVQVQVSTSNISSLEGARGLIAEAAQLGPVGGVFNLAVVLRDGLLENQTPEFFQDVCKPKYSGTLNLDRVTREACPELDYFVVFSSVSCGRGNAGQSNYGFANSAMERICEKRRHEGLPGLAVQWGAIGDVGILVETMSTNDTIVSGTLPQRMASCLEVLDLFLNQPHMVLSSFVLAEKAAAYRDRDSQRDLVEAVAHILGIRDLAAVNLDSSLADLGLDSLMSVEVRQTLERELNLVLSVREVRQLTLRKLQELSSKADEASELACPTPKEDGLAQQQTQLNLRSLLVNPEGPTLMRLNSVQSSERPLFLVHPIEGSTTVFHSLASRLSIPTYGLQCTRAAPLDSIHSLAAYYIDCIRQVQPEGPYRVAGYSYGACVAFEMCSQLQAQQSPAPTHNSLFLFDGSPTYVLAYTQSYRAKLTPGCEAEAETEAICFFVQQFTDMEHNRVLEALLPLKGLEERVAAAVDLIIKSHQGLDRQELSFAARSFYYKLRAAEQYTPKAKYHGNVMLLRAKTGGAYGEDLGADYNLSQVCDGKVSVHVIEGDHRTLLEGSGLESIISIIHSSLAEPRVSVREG
NR3A LBD binder: modulates the human NR3A ligand-binding domain. NR3A LBD differential scanning fluorimetry, Tm shift; 0% = protein alone, 100% = glycine-bound protein. Tm shift relative to glycine control, % at 25 µM. 340,000 tested, 2.5% active. AID 1259313;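 active means melting temperature shift of at least 10% of the positive control shift, at one fixed dose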
Rh123 counter: mitochondrial membrane potential, counter-screen | shares compounds with MPTP block | isolated mitochondria, Rhodamine 123 fluorescence | inhibition, % at 10 µM | 5,000 tested, 78% active | AID 624504; in the data active means inhibition above about 22%;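 further: 0% = DMSO vehicle and 100% = positive control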
MPTP swell DR: MPTP inhibition, dose response swelling confirmation; IC50, µM; 780 tested, 58% active; isolated mitochondria swelling, absorbance; shares compounds with MPTP block; in the data active means IC50 below about 20 µM
MPTP cs DR: MPTP inhibitor counter-screen activity, dose response. shares compounds with MPTP block. isolated mitochondria counterscreen, fluorescence read-out. IC50, µM. 780 tested, 49% active. AID 651564; in the data active means IC50 below about 80 µM
Starred values were filed as active, the others as inactive; i = inactive; nt = not tested or not shown; ! = not active in a repeat. Compounds with a hit are over-represented: about 4.1% of the library has one in this group of screens.

SMILES	MIN6 prolif	pCIP destab	MPTP block	FAS TE block	NR3A LBD binder	Rh123 counter	others
CCCc1ccc(C(C)NC(=S)NCc2ccc(F)cc2)cc1 (stereo not given)	-8	-16	64*	29	9	91*
Cc1[nH]n(-c2ccccc2)c(=O)c1C(c1cccc([N+](=O)[O-])c1O)c1c(C)[nH]n(-c2ccccc2)c1=O	-3	0	103*	4	19*	65*
Cc1ccc2c(c1)nnn2C1CCN(S(=O)(=O)c2cccc(S(=O)(=O)N(C)C)c2)CC1	-5	-37	88*	18	-1	87*
Cc1ccc(Cl)cc1-c1cc(C(=O)N2CCc3ccccc3C2)[nH]n1	nt	nt	1	27	nt	nt
Cc1cc(N/N=C/c2c[nH]c3ccccc23)c2ccccc2n1	-2	14	2	8	-2	nt
NC(Cc1ccc(Cl)cc1)c1csc(NC(=O)NCC2CCCCC2)n1 (stereo not given)	nt	nt	8	0	nt	nt
S=C(NNc1ccnc2cc(Cl)ccc12)Nc1ccccc1Cl	0	-15	98*	3	20*	77*
COC(=O)CNC(=O)COC(=O)c1ccc(OC)c([N+](=O)[O-])c1	-3	2	9	-3	2	nt
Cc1ccc(OCC(=O)Nc2ccccc2-c2ccccc2NC(=O)COc2ccc(C)cc2)cc1	-4	6	1	15	-1	nt
Fc1ccc(-[n+]2nc(Nc3ccccc3)sc2-c2cccc(Cl)c2Cl)cc1	-6	0	95*	-154	10	109*
CC1(C)N=C(N)N=C(N)N1c1ccccc1	0	-9	0	-4	-3	nt
CC1CCN(CCCNS(=O)(=O)c2cc(Br)cc3c2N(C(=O)C2CC2)CC3)CC1	4	-17	-1	-11	-2	nt
COc1ccc(CC(N)c2csc(NC(=O)c3cccc(OC(F)(F)F)c3)n2)cc1 (stereo not given)	nt	nt	5	-19	nt	nt
COc1ccc(NC(=O)C23CC4CC(C2)CC(c2ccc(C)cc2)(C4)C3)cc1	0	-6	60*	31	-16	21*
CC(C)Cc1ccc(/C=C/C(=O)NC2CC2)cc1	-3	-13	0	1	-5	nt
CCCCN(C=O)c1c(CC)nc2ccc(C(=O)Nc3cc(-c4ccccc4)ccc3OC)cn12	nt	nt	-1	31	nt	nt
CC1(C)CC(=O)C=C(c2ccc(-c3cccc4c3sc3ccccc34)cc2)C1=O	nt	nt	-1	22	nt	nt
CC(C)(C)OC(=O)NCCCC[C@H](NC(=O)c1nc[nH]c1C(=O)N[C@@H](CCCCNC(=O)OC(C)(C)C)C(=O)OC(C)(C)C)C(=O)OC(C)(C)C	-7	2	0	13	-2	nt
C#CCOCCOCCOCCNc1nc(N2CCN(C(=O)CCCCCCCCCCNC(=O)Cn3cc(CCCCCN)nn3)CC2)nc(N2CCN(C(=O)CCCCCCCCCCNC(=O)[C@@H]([C@H](C)O)n3cc(C)nn3)CC2)n1	-8	nt	-5	-21	8	nt
COc1ccccc1N(Cc1ccccc1)S(=O)(=O)c1cccc(C(=O)NC2CC(C)(C)NC(C)(C)C2)c1	-7	nt	84*	-6	0	-18	MPTP swell DR=7.6*;MPTP cs DR=>80
S=C(NC1CCCCC1)N(CCc1nc2ccccc2[nH]1)C1CCCC1	-6	4	65*	3	-6	79*
CCOc1ccc(S(=O)(=O)N2CCCCC2)cc1NC(=O)C1CCCC1	nt	nt	0	3	nt	nt
Cc1ccc(/C=C2\SC(=S)N(/N=C/c3cc([N+](=O)[O-])ccc3O)C2=O)o1	-1	1	72*	19	4	4
COC(=O)c1ccc(NC(=O)Nc2ccc(F)c(Cl)c2)cc1	-6	-1	91*	22	41*	83*
CC1(C)CC(=O)C(=Cc2cn(-c3ccccc3)nc2-c2ccccc2)C(=O)C1	-4	nt	76*	-6	0	-3	MPTP swell DR=i;MPTP cs DR=5.7*
SMILES	MIN6 prolif	pCIP destab	MPTP block	FAS TE block	NR3A LBD binder	Rh123 counter	others
O=S(=O)(NCCNc1ncc(C(F)(F)F)cc1Cl)C(F)(F)F	-6	-15	81*	-1	-4	94*
Cc1nn(Cc2noc(C(=O)NCC3CCCO3)n2)c(C)c1Br (stereo not given)	-3	-12	0	-6	0	nt
O=C(Nc1cc(S(=O)(=O)Nc2ccccc2Cl)ccc1O)c1ccc(F)cc1F	-4	nt	59*	-11	-9	68*
Cc1ccc(C2C(C#N)=C(N)SC(N)=C2C#N)cc1	nt	-17	54*	-82	-1	67*
CCN1CCc2c(sc(NC(=O)Nc3ccc(Cl)c(Cl)c3)c2C(N)=O)C1	nt	-353	55*	-60	18*	51*
COc1cccc(C(=O)N2CCC2(C)C(=O)NC(C)C)c1 (stereo not given)	nt	nt	-2	-7	nt	nt
Cc1ccc(C2C(C#N)=C(N)SC(N)=C2C#N)c(C)c1	-1	-9	53*	-106	-12	64*
Fc1cccc2sc(Nc3nnc(-c4ccccc4)o3)nc12	-6	1	76*	2	-11	76*
CC(C)COc1ccc(-c2nnc(-c3ccncc3)o2)cc1	-4	2	59*	6	0	51*
O=C(N/N=C/c1cccc(C(F)(F)F)c1)c1ccccc1O	-2	6	65*	2	2	55*
O=c1[nH]c2ccccc2nc1/C=C/c1ccccc1	-4	-6	0	4	1	nt
O=C(NCC1OCCc2ccccc21)c1ccc(NC(=O)c2ccccc2Cl)cc1 (stereo not given)	-1	-19	1	-4	10	nt
NC1=NC[C@H](c2ccccc2)N1CCCCC1CCCCC1	-8	-10	81*	-142	-5	37*
CC(=O)Nc1ccc(CN2CCC(N3CCC(C(=O)NC4CC4)CC3)CC2)cc1	nt	nt	-1	-6	nt	nt
O=C(/C(N=Nc1cccc(C(F)(F)F)c1)=C(/O)c1cccs1)C(F)(F)F	-4	-8	86*	45	17*	82*
Cc1cc(NNC(=O)c2cccc(C(F)(F)F)c2)nc2c1c(C)nn2C	1	-6	86*	0	1	41*
CCCCNC(=O)c1sc(=S)n2c1[nH]c(=O)c1ccc(C(=O)NCCc3ccc(OC)c(OC)c3)cc12	-4	-14	2	15	-3	nt
Cn1nc(OC(=O)Nc2cccc(Cl)c2)cc1C(F)(F)F	-5	2	88*	4	15*	87*
